Results filed as inconclusive are left out. The source made the active and inactive calls. Calls follow the shape of the full dose curve.
Experiment: qHTS assay for small molecule agonists of the p53 signaling pathway (AID 651631); also: nearly all actives have a fitted effect of over 15% in size
Settings: HCT-116 p53RE-bla reporter, beta-lactamase FRET ratio, 16 h; series mostly up to 73.3 µM; activation: at the top concentration
Source text: U.S. Tox21 Program National Center for Advancing Translational Sciences [NCATS] NIH Chemical Genomics Center [NCGC] U.S. Environmental Protection Agency [EPA] National Institutes of Environmental Health Sciences [NIEHS] National Toxicology Program [NTP] U.S. Food and Drug Administration [FDA] Tox21 Assay Overview: p53, a tumor suppressor protein, is activated following cellular insult, including DNA damage and other cellular stresses. The activation of p53 regulates cell fate by inducing DNA repair, cell cycle arrest, apoptosis, or cellular senescence. The activation of p53, therefore, is a good indicator of DNA damage and other cellular stresses. The CellSensor p53RE-bla HCT-116 cell line (Invitrogen) contains a stably integrated beta-lactamase reporter gene under control of the p53 response elements. The activation of the reporter gene under culture conditions can be detected by fluorescence intensity. This cell line was used to screen the Tox21 compound library in a 1536-well plate format and to identify agonists that activate the p53 signaling pathway.
Tox21 Assay Protocol Summary: The p53RE-bla cells were dispensed at 4,000 cells/5 ul/well in 1536-well black wall/clear bottom plates using a Multidrop dispenser. After the assay plates were incubated at a 37 C/5% CO2 incubator for 5 hours, 23 nL of compounds dissolved in DMSO, positive controls or DMSO only was transferred to the assay plate by a pin tool. The plates were incubated at 37 C for 16 hours. After 1 uL of LiveBLAzerTM B/G FRET substrate was added using a Flying Reagent Dispenser, the plates were incubated at room temperature for 2 hours, and fluorescence intensity was measured by an Envision plate reader.
% is scaled to controls: 0 for no effect and ±100 for the full control effect.

Compound | outcome | activation
CC(C)C1(C)N=C(c2nc3ccccc3cc2C(=O)O)NC1=O (stereo not given) | inactive | 
CC(C)(C)C(O)(CCc1ccc(Cl)cc1)Cn1cncn1 (stereo not given) | inactive | 
Cn1cc(-c2ccccc2)c(=O)c(-c2cccc(C(F)(F)F)c2)c1 | inactive | 
CC(C)OC(=O)Nc1cccc(Cl)c1 |  | 3.47% (inactive)
C#CC(C)(C)NC(=O)c1cc(Cl)cc(Cl)c1 | inactive | 
CC(C)NC(=O)N1CC(=O)N(c2cc(Cl)cc(Cl)c2)C1=O | inactive | 
COP(N)(=O)SC (stereo not given) | inactive | 
CN(C)[C@@H]1C(=O)C(C(N)=O)=C(O)[C@@]2(O)C(=O)C3=C(O)c4c(O)cccc4[C@@](C)(O)[C@H]3C[C@@H]12 | inactive | 
CON(C)C(=O)Nc1ccc(Cl)c(Cl)c1 | inactive | 
CC(C)OC(=O)Nc1ccccc1 |  | 2.44% (inactive)
C=C(C)CCl |  | -2.09% [at 8.3 µM] (inactive)
BrCCBr | inactive | 
COC(=O)NS(=O)(=O)c1ccc(N)cc1 | inactive | 
Oc1ccccc1Cl |  | -1.26% (inactive)
OC(O)C(Cl)(Cl)Cl | inactive | 
CC(C)N1C(=O)c2ccccc2NS1(=O)=O | inactive | 
CC(C)(C)OOC(C)(C)C |  | -0.84% (inactive)
Nc1ccc(Cc2ccc(N)cc2)cc1 |  | -2% (inactive)
NCC(O)c1ccc(O)cc1 (stereo not given) | inactive | 
CCC[N+](=O)[O-] | inactive | 

Compound | outcome | activation
c1ccc2c(c1)Oc1ccccc1O2 | inactive | 
O=[N+]([O-])c1ccc([As](=O)(O)O)cc1 | inactive | 
O=c1ccc(=O)[nH][nH]1 | inactive | 
CN(C)N=O | inactive | 
CC(C)(C)OOC(=O)c1ccccc1 | inactive | 
O=S(=O)(c1ccc(O)cc1)c1ccc(O)cc1 |  | -2.53% (inactive)
COC(=O)c1ccccc1N | inactive | 
CC(NC(C)(C)C)C(=O)c1cccc(Cl)c1 (stereo not given) |  | 2.77% (inactive)
O=C(O)c1ccccn1 | inactive | 
Cc1ccccc1O |  | -1.72% (inactive)
O=c1[nH]c2ccccc2c(=O)o1 | inactive | 
CCNc1nc(NC(C)(C)C)nc(SC)n1 |  | 3.64% (inactive)
CCOP(=S)(OCC)SCCSCC | inactive | 
CCCN(CCC)N=O |  | 1.28% (inactive)
Nc1c(Cl)c(Cl)nc(C(=O)O)c1Cl | inactive | 
CCCCCCCCCCCC#N | inactive | 
CNC(=O)Oc1ccccc1OC(C)C |  | 1.63% (inactive)
O=c1n(Cl)c(=O)n(Cl)c(=O)n1Cl | inactive | 
[O-][Cl+2]([O-])O | inactive | 
c1ccc2c(c1)oc1ccccc12 | inactive | 
